Test results published in PubChem BioAssay (EPA / NIEHS).
The source made the active and inactive calls. Rule for the calls: active = hit-call score of the fitted dose curve at least 0.9, where 1 is the maximum; inactive = score below 0.9.

Key:
Conditions in all cases: mRNA level, 48 h; actives raise or lower the signal
[1] = read-out: Heat shock 70 kDa protein 1 (HSPA1A), gene 3303; assay: LTEA_HepaRG_HSPA1A: Life Technologies and Expression Analysis (LTEA) Assay for Heat shock 70 kDa protein 1 (HSPA1A) using HepaRG (AID 2283502)
How it was run: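 HSPA1A expression measured by qRT-PCR with ACTB/GAPDH/POLR2A normalization; curves fitted in both directions relative to DMSO vehicle. Exposure: 48 h in HepaRG cells, duplicate 8-point half-log series from 100 uM, 0.5% DMSO, serum-free induction medium.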

[2] = read-out: 3-Hydroxy-3-Methylglutaryl-CoA Synthase 2 (HMGCS2), HMGCS2 (gene 3158); assay: LTEA_HepaRG_HMGCS2: Life Technologies and Expression Analysis (LTEA) Assay for 3-Hydroxy-3-Methylglutaryl-CoA Synthase 2 (HMGCS2) using HepaRG (AID 2283504)
How it was run: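 Expression of HMGCS2 in human HepaRG liver cells is measured by qRT-PCR 48 h after dosing (highest 100 uM, half-log series, 0.5% DMSO). Values come from bidirectional concentration-response fitting with DMSO as baseline.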

HGF (gene 3082) = assay: LTEA_HepaRG_HGF: Life Technologies and Expression Analysis (LTEA) Assay for Hepatocyte Growth Facto (HGF) using HepaRG (AID 2283505)
How it was run: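 Gain or loss of HGF mRNA in human HepaRG liver cells after 48 h chemical exposure; eight concentrations up to 100 uM with 0.5% DMSO vehicle, quantified by TaqMan qRT-PCR.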

[3] = read-out: Insulin Like Growth Factor 1 (IGF1), IGF1 (gene 3479); assay: LTEA_HepaRG_IGF1: Life Technologies and Expression Analysis (LTEA) Assay for Insulin Like Growth Factor 1 (IGF1) using HepaRG (AID 2283506)
How it was run: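 Expression measured by TaqMan qRT-PCR on a Fluidigm array, with three housekeeping genes for normalisation, after 48 h treatment of HepaRG cells. Top concentration 100 uM with half-log steps, 0.5% DMSO vehicle, bidirectional fit.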

[4] = read-out: Insulin-like growth factor-binding protein 1 (IGFBP1), IGFBP1 (gene 3484); assay: LTEA_HepaRG_IGFBP1: Life Technologies and Expression Analysis (LTEA) Assay for Insulin-like growth factor-binding protein 1 (IGFBP1) using HepaRG (AID 2283508)
How it was run: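 mRNA induction or loss was quantified by qRT-PCR after 48 h chemical exposure of human HepaRG cells, with 0.5% DMSO as vehicle and baseline. Concentration-response over eight points up to 100 uM.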

[5] = read-out: Interleukin 6 (IL6), IL6 (gene 3569); assay: LTEA_HepaRG_IL6: Life Technologies and Expression Analysis (LTEA) Assay for Interleukin 6 (IL6) using HepaRG (AID 2283509)
How it was run: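 Changes in IL6 mRNA, up or down relative to 0.5% DMSO controls, were derived from concentration-response curves in human HepaRG cells treated for 48 h at up to 100 uM, with ACTB, GAPDH and POLR2A as normalizers.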

[6] = read-out: Interleukin 6 Receptor (IL6R), IL6R (gene 3570); assay: LTEA_HepaRG_IL6R: Life Technologies and Expression Analysis (LTEA) Assay for Interleukin 6 Receptor (IL6R) using HepaRG (AID 2283510)
How it was run: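 IL6R transcript level by qRT-PCR after 48 h chemical exposure (8-point, half-log, max 100 uM, 0.5% DMSO vehicle) of HepaRG cells in serum-free induction medium. Normalized to three housekeeping genes; curves fitted in both directions relative to DMSO.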

[7] = read-out: Keratin 19 (KRT19), KRT19 (gene 3880); assay: LTEA_HepaRG_KRT19: Life Technologies and Expression Analysis (LTEA) Assay for Keratin 19 (KRT19) using HepaRG (AID 2283512)
How it was run: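 Gene-expression endpoint in the human liver line HepaRG after 48 h exposure to up to 100 uM test chemical with 0.5% DMSO vehicle; KRT19 mRNA by qRT-PCR, analyzed bidirectionally versus DMSO.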

[8] = read-out: JUN Transcription Factor, JUN (gene 3725); assay: LTEA_HepaRG_JUN: Life Technologies and Expression Analysis (LTEA) Assay for JUN Transcription Factor using HepaRG (AID 2283513)
How it was run: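 mRNA measured by TaqMan qRT-PCR after 48 h chemical exposure of HepaRG cultures; normalization to three housekeeping genes. Duplicate eight-point half-log curves from 100 uM in 0.5% DMSO; gain or loss fitted against DMSO baseline.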

[9] = read-out: Lipase C (LIPC), LIPC (gene 3990); assay: LTEA_HepaRG_LIPC: Life Technologies and Expression Analysis (LTEA) Assay for Lipase C (LIPC) using HepaRG (AID 2283514)
How it was run: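 In this multiplexed gene-expression screen, human HepaRG cultures received test chemicals for 48 h across eight concentrations with 100 uM highest, in duplicate. Values reflect LIPC mRNA induction or suppression versus DMSO vehicle, from normalized qRT-PCR.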

[10] = read-out: Lipoprotein lipase (LPL), LPL (gene 4023); assay: LTEA_HepaRG_LPL: Life Technologies and Expression Analysis (LTEA) Assay for Lipoprotein lipase (LPL) using HepaRG (AID 2283515)
How it was run: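 Concentration-response testing used half-log steps from 100 uM in 0.5% DMSO on human HepaRG cells, 48 h, duplicate wells. Phenobarbital 1 mM served as induction control; LPL mRNA was normalized to ACTB, GAPDH, POLR2A.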

[11] = read-out: MicroRNA 122 (MIR122), gene 406906; assay: LTEA_HepaRG_MIR122: Life Technologies and Expression Analysis (LTEA) Assay for MicroRNA 122 (MIR122) using HepaRG (AID 2283516); note: the transcript read is the microRNA miR-122
How it was run: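 Expression measured by microfluidic qRT-PCR with three housekeeping genes for normalisation, after 48 h treatment of HepaRG cultures. Eight concentrations (top 100 uM, half-log steps, 0.5% DMSO vehicle) in duplicate; gain or loss fitted relative to vehicle.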

[12] = read-out: matrix metalloproteinase-10 (MMP10), MMP10 (gene 4319); assay: LTEA_HepaRG_MMP10: Life Technologies and Expression Analysis (LTEA) Assay for matrix metalloproteinase-10 (MMP10) using HepaRG (AID 2283517)
How it was run: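 In differentiated HepaRG cultures kept in 0.5% DMSO, test chemicals act for 48 h over an eight-point range with a top dose of 100 uM. Expression is then quantified by TaqMan RT-PCR against ACTB, GAPDH and POLR2A.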

MYC, MYC (gene 4609) = assay: LTEA_HepaRG_MYC: Life Technologies and Expression Analysis (LTEA) Assay for MYC using HepaRG (AID 2283518)
How it was run: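 Cells are thawed, plated and cultured 48 h, then treated for 48 h with test chemicals (eight half-log concentrations from 100 uM, 0.5% DMSO vehicle). RNA is isolated and MYC expression quantified by qRT-PCR against three housekeeping genes.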

[13] = read-out: matrix metalloproteinase-3 (MMP3), MMP3 (gene 4314); assay: LTEA_HepaRG_MMP3: Life Technologies and Expression Analysis (LTEA) Assay for matrix metalloproteinase-3 (MMP3) using HepaRG (AID 2283519)
How it was run: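 Human liver HepaRG cultures received chemicals (top concentration 100 uM, 0.5% DMSO) for 48 h in duplicate. MMP3 mRNA induction or loss was then assessed via TaqMan qRT-PCR with housekeeping-gene normalisation.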

[14] = read-out: Paternally Expressed 10 (PEG10), PEG10 (gene 23089); assay: LTEA_HepaRG_PEG10: Life Technologies and Expression Analysis (LTEA) Assay for Paternally Expressed 10 (PEG10) using HepaRG (AID 2283520)
How it was run: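 PEG10 transcript measured by Fluidigm qRT-PCR, normalized to three housekeeping genes, in HepaRG cells treated 48 h (highest 100 uM, half-log steps, 0.5% DMSO vehicle). Cells plated 48 h before switching to serum-free induction medium.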

[15] = read-out: Protein phosphatase 2A (PPP2R4), PTPA (gene 5524); assay: LTEA_HepaRG_PPP2R4: Life Technologies and Expression Analysis (LTEA) Assay for Protein phosphatase 2A (PPP2R4) using HepaRG (AID 2283522)
How it was run: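 Expression was quantified by Fluidigm qRT-PCR normalised to three housekeeping genes after 48 h treatment. Human HepaRG cells received an 8-point series from 100 µM downward by half-logs, in duplicate with 0.5% DMSO vehicle and 1 mM phenobarbital as induction control.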

[16] = read-out: Phosphatase and tensin (PTEN), PTEN (gene 5728); assay: LTEA_HepaRG_PTEN: Life Technologies and Expression Analysis (LTEA) Assay for Phosphatase and tensin (PTEN) using HepaRG (AID 2283523)
How it was run: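 Expression of PTEN is quantified in the human liver line HepaRG following two days of dosing (top concentration 100 uM, half-log dilutions, 0.5% DMSO). Values derive from bidirectional curve fitting relative to DMSO controls.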

[17] = read-out: Hypoxia-inducible factor 1-alpha (Homo sapiens) (UniProt Q16665); assay: LTEA_HepaRG_HIF1A: Life Technologies and Expression Analysis (LTEA) Assay for Hypoxia-inducible factor 1 (HIF1A) Trancription factor using HepaRG (AID 2283503)
How it was run: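 HIF1A transcript level read by qRT-PCR (ACTB, GAPDH, POLR2A normalization) after 48 h chemical exposure of HepaRG cultures. Eight half-log concentrations, top 100 uM, 0.5% DMSO vehicle, duplicates; bidirectional curve fit against DMSO baseline.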

[18] = read-out: Potassium channel subfamily K member 1 (KCNK1), KCNK1 (gene 3775); assay: LTEA_HepaRG_KCNK1: Life Technologies and Expression Analysis (LTEA) Assay for Potassium channel subfamily K member 1 (KCNK1) using HepaRG (AID 2283511)
How it was run: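 Human HepaRG cultures receive test chemicals for 48 h in 0.5% DMSO, top concentration 100 uM with half-log dilutions. Induction or suppression of KCNK1 mRNA relative to DMSO is derived by bidirectional fitting of qRT-PCR data.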

Measured: outcome

Chain of Hypoxia-inducible factor 1-alpha (Homo sapiens) (Q16665 whole entry, looked up): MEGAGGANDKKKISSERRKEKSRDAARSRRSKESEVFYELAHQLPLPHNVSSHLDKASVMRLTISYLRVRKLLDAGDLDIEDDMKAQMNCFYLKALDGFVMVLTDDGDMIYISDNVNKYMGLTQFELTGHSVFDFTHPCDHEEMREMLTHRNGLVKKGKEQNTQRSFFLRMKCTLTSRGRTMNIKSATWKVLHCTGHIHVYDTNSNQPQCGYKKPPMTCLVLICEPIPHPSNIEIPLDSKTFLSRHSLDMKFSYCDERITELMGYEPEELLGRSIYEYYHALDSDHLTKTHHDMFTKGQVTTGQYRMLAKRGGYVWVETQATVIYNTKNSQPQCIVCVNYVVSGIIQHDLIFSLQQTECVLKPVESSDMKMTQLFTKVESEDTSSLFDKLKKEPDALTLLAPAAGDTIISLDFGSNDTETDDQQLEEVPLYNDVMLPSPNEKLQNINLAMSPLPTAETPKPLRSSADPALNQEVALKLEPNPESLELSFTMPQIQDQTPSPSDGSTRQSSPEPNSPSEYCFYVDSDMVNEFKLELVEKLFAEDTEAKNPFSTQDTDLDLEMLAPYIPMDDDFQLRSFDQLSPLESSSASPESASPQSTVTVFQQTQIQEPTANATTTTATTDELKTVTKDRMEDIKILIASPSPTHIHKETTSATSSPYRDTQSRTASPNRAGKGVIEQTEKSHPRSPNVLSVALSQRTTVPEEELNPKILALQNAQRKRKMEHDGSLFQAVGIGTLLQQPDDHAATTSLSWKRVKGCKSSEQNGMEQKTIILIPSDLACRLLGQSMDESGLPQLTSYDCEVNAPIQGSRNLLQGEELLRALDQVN

CC(C)(C)c1cc(O)ccc1O
not listed: [17] | [18]
inactive: all other assays above

Cn1sc(Cl)cc1=O
inactive: all assays above

Oc1cccc2cccnc12
not listed: [17]
inactive: all other assays above

O=c1[nH]c(=O)[nH]c(=O)[nH]1
inactive: all assays above
